# Results reported in PubChem BioAssay (NCATS).
# Activity calls are given as the source filed them. Where a call stands in place of a potency, no number is given. Calls follow the shape of the dose curve; as a rule, active = well fitted curve in the direction sought with a large enough effect; inconclusive = small, poorly fitted or top-dose-only effect, or another doubt; inactive = no such curve, though single readings can be large or run the other way.
# Assay: Validation qHTS assay for inhibitors of Activation Induced Cytidine Deaminase (AID): UDG Counterscreen signal (AID 1347427)
# Details: biochemical UDG counterscreen, fluorescence signal; series mostly up to 115 µM
# Excerpt: Assay Provider (PI) Patricia Gearhart Ph.D.
# National Institute on Aging
# National Institute of Health (NIH), Bethesda, MD
# Assay Provider (PI) Rahul Kohli Ph.D.
# Perelman School of Medicine
# University of Pennsylvania, Philadelphia, PA
# Activation-Induced Deaminase (AID) is a cytosine deaminase which converts cytosine into uracil within stretches of ssDNA. The presence of uracil in DNA initiates a cascade of mutagenic DNA repair to introduce point mutations and DNA double strand breaks. Specific targeting of AID to the immunoglobulin heavy chain loci (Igh) promotes mutagenesis in the antibody variable region for somatic hypermutation (SHM) or switch regions leading to class switch recombination (CSR). However, AID also plays a role in accumulating unnecessary mutations across the genome. Mis-targeting of AID results in the initiation of tumor development and leads to greater drug resistance among cancer cells when continually expressed. To identify an AID inhibitor, a small molecule library will be screened in collaboration with NCATS core facility at NIH. To confirm biological function, inhibitors will be examined in an in vitro murine B-cell activation assay and subsequent secondary validation screens. Top molecules will be further screened to identify inhibitory efficacy against a wild type primary splenocytes assay. Using these approaches, we hope to identify a small molecule with great efficacy and low toxicity for use as a molecular probe to further characterize AID's intricacies, or even as a therapeutic.
# A FRET based analysis of cytosine deamination, was developed to identify potential inhibitors of AID catalytic activity. This screen has two signal output, Read 1 evaluates the AID inhibition response. The second readout (Read 2) evaluates UDG response and is uses as a counterscreen to exclude false positive inhibitors. Inhibition in AID and inactivity in the UDG signal is the desired outcome for this assay.
# SEQUENCE No. (e.g., 1, 2, 3, etc.); […] (e.g., Cells, Incubation, Reagent, etc.); VALUE; DESCRIPTION
# 1a; Reagent; 3 uL; [4/3x] 1 uM AID/2.67 U/mL UDG
# 1b; Reagent; 3 uL; 2 U/mL UDG
# 1c; Reagent; 3 uL; 1 uM AID
# 2a; Compound; 46 nL; Follow-up plates (0.64 uM - 10 mM)
# 2b; Control; 46 nL; ATA ([…] - 10 mM)
# 3; Time; 10 min; incubation at room temperature
# 5; Time; 4 hr; incubation at room temperature
# 6; Reagent; 4 uL; [2x] 250 mM NaOH
# 7; Time; 15 sec; centrifuge at 1000 rpm
# 8; Time; 30 min; incubation at room temperature
# 9a; Detection; fluorescence (Read 1: AID); EnVision (PerkinElmer) plate reader, 540 excitation and 590 emission filters
# 9b; Detection; fluorescence (Read 2: UDG); EnVision (PerkinElmer) plate reader, 560 excitation and 665 emission filters
# NOTES (numbers refer to sequence above)
# 1a; Reagents were dispensed in a medium-binding black solid-bottom Greiner plates (789176F) using a BioRptr liquid dispenser. Dispense 3 uL of [4/3x] 1 uM AID (provided by Kohli lab) and [4/3x] 2 U/mL UDG (NEB M0280L) into columns 1, 2, 5 to 48.
# 1b; Dispense 3 uL of [4/3x] 2 U/mL UDG into column 3.
# 1c; Dispense 3 uL of [4/3x] 1 uM AID into column 4.
# 2b; 10 mM Aurintricarboxylic Acid (Sigma A1895) (ATA, 8-point, n = 2, 1:2.5 dilution in column 2) double pin-transferred (Dip Factor = 2) using the Kalypsys (Wako USA) pintool equipped with a 1536 pinhead for a [final] range of 186 nM - 114 uM.
# 3; Room temperature incubation.
# 4; Dispense 1 uL of substrate mixture from the Kohli lab [4x] […] DJC20 and [4x] 250 nM DJC23 into columns 1 to 48 .
# 5; Room temperature incubation.
# 6; Dispense 4 uL of substrate mixture [2x] 250 mM NaOH into columns 1 to 48.
# 7; Centrifugation step to remove bubbles.
# 8; Room temperature incubation
# 9a; Fluorescence signal (column label AID) was read using the EnVision plate reader. Excitation filter = 540(8) nm, barcode = 311; Emission filter = 590(20) nm, barcode = 217; Mirror = D555, barcode = 405.
# 9b; Fluorescence signal (column label UDG) was read using the EnVision plate reader. […]
row,Structure (SMILES),Potency
1,Cc1cn([C@H]2C=C[C@@H](CO)O2)c(=O)[nH]c1=O,inactive
2,COc1ccccc1N1CCN(CC(O)COc2cccc3ccccc23)CC1 (stereo not given),inactive
3,Cc1cc(C(C)(C)C)c(O)c(C)c1CC1=NCCN1,inactive
4,Nc1c2c(nc3ccccc13)CCCC2,inactive
5,C[C@](N)(Cc1ccc(O)c(O)c1)C(=O)O,inactive
6,Clc1ccc2nsnc2c1NC1=NCCN1,inactive
7,CCN1CCCC1CNC(=O)c1cc(S(=O)(=O)CC)c(N)cc1OC (stereo not given),inactive
8,Clc1ccc(C(c2ccccc2Cl)C(Cl)Cl)cc1 (stereo not given),inactive
9,CN1CCN2c3ccccc3Cc3ccccc3C2C1 (stereo not given),inactive
10,COc1cc2nc(N(C)CCCNC(=O)C3CCCO3)nc(N)c2cc1OC (stereo not given),inactive
11,CC(C(=O)O)c1cccc(C(=O)c2ccccc2)c1 (stereo not given),inactive
12,COc1ccc2[nH]cc(CCNC(C)=O)c2c1,inactive
13,CC#C[C@]1(O)CC[C@H]2[C@@H]3CCC4=CC(=O)CCC4=C3[C@@H](c3ccc(N(C)C)cc3)C[C@@]21C,inactive
14,O=C1N(c2ccccc2)c2ccccc2C1(Cc1ccncc1)Cc1ccncc1,inactive
15,COc1ccc2c(c1)c(CC(=O)O)c(C)n2C(=O)c1ccc(Cl)cc1,inactive
16,CC12CC3CC(C)(C1)CC(N)(C3)C2,inactive
17,CC(C)(Oc1ccc(C2CC2(Cl)Cl)cc1)C(=O)O (stereo not given),inactive
18,CN(C)CCOC(c1ccccc1)c1ccccc1,inactive
19,COc1ccccc1OCC(O)CN1CCN(CC(=O)Nc2c(C)cccc2C)CC1 (stereo not given),inactive
20,Cn1ccc2cc3c(cc21)CCN3C(=O)Nc1cccnc1,inactive

row,Structure (SMILES),Potency
1,CCCNCC(O)COc1ccccc1C(=O)CCc1ccccc1 (stereo not given),inactive
2,CCc1cccc2c3c([nH]c12)C(CC)(CC(=O)O)OCC3 (stereo not given),inactive
3,O=C(c1ccc(OCCN2CCCCC2)cc1)c1c(-c2ccc(O)cc2)sc2cc(O)ccc12,inactive
4,COC(=O)Nc1nc2ccc(C(=O)c3cccs3)cc2[nH]1,inactive
5,COc1nc(C)nc(Cl)c1NC1=NCCN1,inactive
6,Nc1ccn([C@H]2CC[C@@H](CO)O2)c(=O)n1,inactive
7,CCCCc1oc2ccccc2c1C(=O)c1cc(I)c(OCCN(CC)CC)c(I)c1,inactive
8,NC(CO)C(=O)NNCc1ccc(O)c(O)c1O (stereo not given),inactive
9,O=c1c(O)c(-c2ccc(O)c(O)c2)oc2cc(O)cc(O)c12,inactive
10,COc1cc2c(c(OC)c1OC)-c1ccc(OC)c(=O)cc1[C@@H](NC(C)=O)CC2,inactive
11,CC(CCc1ccc(O)cc1)NCCc1ccc(O)c(O)c1 (stereo not given),inactive
12,CC(C)NCC(O)COc1ccc(CCOCC2CC2)cc1 (stereo not given),inactive
13,NS(=O)(=O)c1cc2c(cc1Cl)NCNS2(=O)=O,inactive
14,NC(=O)OCC(COC(N)=O)c1ccccc1,inactive
15,COc1cc2nc(N3CCN(C(=O)C4COc5ccccc5O4)CC3)nc(N)c2cc1OC (stereo not given),inactive
16,CN(C)C(=O)C(CCN1CCC(O)(c2ccc(Cl)cc2)CC1)(c1ccccc1)c1ccccc1,inactive
17,NCCCCCC(=O)O,inactive
18,CC(C)C(=O)Nc1ccc([N+](=O)[O-])c(C(F)(F)F)c1,inactive
19,O=c1c(-c2ccc(O)cc2)coc2cc(O)cc(O)c12,inactive
20,Cc1ccccc1N1C(=O)c2cc(S(N)(=O)=O)c(Cl)cc2NC1C (stereo not given),inactive
